Consider seven molecules from PubChem BioAssay (EPA / NIEHS).

A short description of assay [1]: ATG_PXRE_CIS: Attagene CIS-FACTORIAL HepG2 Assay for human Pregnane X Receptor Element (PXRE) (AID 2282957). As to conditions: HepG2 Attagene CIS-FACTORIAL PXRE reporter, mRNA; actives raise or lower the signal. The gist of the method: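 Using HepG2 transfected with multiple reporter transcription units, endogenous factor-driven transcription was scored as reporter mRNA after 24 h exposure.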

Assay [2] is described as follows: ATG_PPRE_CIS: Attagene CIS-FACTORIAL HepG2 Assay for human Peroxisome Proliferator-activated Response Element (PPRE) (AID 2282958). As to conditions: HepG2 PPRE cis-element reporter, Attagene transcription factor profiling; actives raise or lower the signal. In outline: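 In this cell-based multiplex, a PPRE cis element drives a reporter sequence in transiently transfected HepG2 cells. Following 24 h treatment, labeled cDNA amplicons are sized and quantified by capillary electrophoresis, with DMSO defining baseline.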

The nature of assay [3]: ATG_RORE_CIS: Attagene CIS-FACTORIAL HepG2 Assay for human RAR-related Orphan Receptor Element (RORE) (AID 2282959). As to conditions: HepG2 Attagene cis-factorial RORE reporter, mRNA; actives raise or lower the signal. The gist of the method: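 Endogenous factor activity at a cis response element is read as reporter transcript levels in HepG2 cells, 24 h post-dose. Transcripts are quantified by RT-PCR with capillary electrophoresis, and data fitted in both directions against DMSO.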

Assay [4] is described as follows: ATG_Sox_CIS: Attagene CIS-FACTORIAL HepG2 Assay for human SRY-box transcription factor (SOX) (AID 2282960). As to conditions: HepG2 Attagene cis-factorial SOX reporter, mRNA; actives raise or lower the signal. The gist of the method: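 Measures mRNA induction of a SOX1-associated reporter in HepG2 after 24 h dosing. Fluorescently labelled RT-PCR fragments are separated by capillary electrophoresis, and gain or loss relative to DMSO control is fitted.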

The target of assay [5] is Transcription factor Sp1 (Homo sapiens) (UniProt P08047). The assay is described as follows: ATG_Sp1_CIS: Attagene CIS-FACTORIAL HepG2 Assay for human Specificity Protein 1 (Sp1) (AID 2282961). As to conditions: HepG2 Sp1 cis-reporter transcription, actives raise or lower the signal. In outline: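 Cells: HepG2, transiently transfected with cis-regulated multiplexed reporters. Exposure: 24 h. Detection: reporter transcripts amplified, fluorescently labeled, restriction-digested and sized by capillary electrophoresis. Analysis: bidirectional fit relative to DMSO.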

In assay [6] the target is Signal transducer and activator of transcription 3 (Homo sapiens) (UniProt P40763). The assay is described as follows: ATG_STAT3_CIS: Attagene CIS-FACTORIAL HepG2 Assay for human Signal Transducer and Activator of Transcription 3 (STAT3) (AID 2282963). As to conditions: HepG2, Attagene cis-factorial STAT3 reporter transcription; actives raise or lower the signal. The gist of the method:
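Readout is reporter transcript quantified by RT-PCR and capillary electrophoresis, with 6-FAM primer extension and HpaI digestion. Total RNA is taken 24 h after dosing transiently transfected HepG2 carrying cis-regulated reporter units. Bidirectional fit against DMSO.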

The nature of assay [7]: ATG_TA_CIS: Attagene CIS-FACTORIAL HepG2 Assay for human TA Basal Promoter (AID 2282964). As to conditions: HepG2 Attagene CIS-factorial TA basal promoter reporter; actives raise or lower the signal. The gist of the method: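 Cis-factorial format in HepG2: reporters report endogenous factors, not chimeric Gal4 fusions. After 24 h treatment, reporter transcripts were measured by RT-PCR-capillary electrophoresis fluorescence, analysed bidirectionally versus DMSO.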

The nature of assay [8]: ATG_TCF_b_cat_CIS: Attagene CIS-FACTORIAL HepG2 Assay for human T-Cell-Factor with beta-catenin (TCF/b-cat) (AID 2282965). As to conditions: HepG2 TCF/beta-catenin cis-reporter transcription, actives raise or lower the signal. The gist of the method:
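Endogenous transcription factor activity is captured through cis-promoter reporter constructs transiently introduced into human HepG2 liver cells. Induced reporter mRNA is measured after 24 h and fitted bidirectionally relative to DMSO.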

Assay [9] in a line: ATG_TAL_CIS: Attagene CIS-FACTORIAL HepG2 Assay for human TAL Basal Promoter (AID 2282966).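 Also: background control endpoint measuring basal TAL promoter reporter mRNA not a specific factor.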 As to conditions: HepG2 Attagene cis-factorial TAL promoter reporter; actives raise or lower the signal. The gist of the method:
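After 24 hours of chemical exposure, transfected HepG2 cells yielded RNA that was converted to 6-FAM-labelled, HpaI-digested reporter fragments for capillary electrophoresis. Values derive from bidirectional fitting against DMSO controls.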

Assay [10] can be described thus: ATG_TGFb_CIS: Attagene CIS-FACTORIAL HepG2 Assay for human Transforming Growth Factor (TGF) (AID 2282967). As to conditions: HepG2 Attagene CIS TGFb reporter, mRNA transcription; actives raise or lower the signal. The gist of the method: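 Multiplexed cis-reporter HepG2 system, 24 h treatment; mRNA induction read by fluorescence after RT-PCR and CE; DMSO negative control, bidirectional curve fitting.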

Assay [11] in a line: ATG_VDRE_CIS: Attagene CIS-FACTORIAL HepG2 Assay for human Vitamin D Receptor Element (VDRE) (AID 2282968). As to conditions: HepG2 VDRE cis-reporter transcription, actives raise or lower the signal. In outline:
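Readout is VDRE-driven reporter mRNA reflecting endogenous factor activity in human HepG2 cells, sampled 24 h post-dose. Quantification used labelled RT-PCR products separated by capillary electrophoresis; bidirectional analysis relative to DMSO.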

Assay [12] has as its target X-box-binding protein 1 (Homo sapiens) (UniProt P17861). Kind of assay: ATG_Xbp1_CIS: Attagene CIS-FACTORIAL HepG2 Assay for human X-box Binding Protein 1 (XBP1) (AID 2282972). As to conditions: HepG2 XBP1 cis-element reporter, Attagene multiplex; actives raise or lower the signal. The gist of the method: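 Multiplexed cis-reporter readout in transfected HepG2 liver cells. Exposure lasted 24 hours. Activity in either direction was fitted against DMSO as negative control and baseline.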

Assay [13] in a line: ATG_M_19_TRANS: Attagene TRANS-FACTORIAL HepG2 Assay for M19 Transcription Factor (Internal Marker) (AID 2282974; active = hit-call score of the fitted dose curve at least 0.9, where 1 is the maximum). As to conditions: HepG2 Attagene TRANS-FACTORIAL M19 internal marker reporter. In outline: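 Reporter mRNA induction was measured in transfected HepG2 cells 24 h after dosing. Endpoint fitted upward relative to DMSO and serves as a background control within the multiplexed TRANS panel.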

Assay [14] can be described thus: ATG_GAL4_TRANS: Attagene TRANS-FACTORIAL HepG2 Assay for GAL4 (Internal Marker) (AID 2282976; active = hit-call score of the fitted dose curve at least 0.9, where 1 is the maximum). As to conditions: HepG2 Attagene TRANS GAL4 internal marker reporter. In outline:
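First, HepG2 cells were transfected with reporter units under GAL4-UAS control. Next, they were treated with chemical for 24 h. Finally, RNA was reverse-transcribed, PCR-amplified, FAM-labelled and resolved by capillary electrophoresis, with induction scored against DMSO.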

Assay [15] has as its target Estrogen-related receptor gamma (Homo sapiens) (UniProt P62508). Kind of assay: ATG_ERRg_TRANS: Attagene TRANS-FACTORIAL HepG2 Assay for human Estrogen-Related Receptor gamma (ERRg) (AID 2282977; active = hit-call score of the fitted dose curve at least 0.9, where 1 is the maximum;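 also: hits increase reporter signal over DMSO so potencies reflect activators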). As to conditions: HepG2 Attagene TRANS reporter, ERRg transactivation. The gist of the method: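 Induction of reporter transcripts through a chimeric NR-Gal4 protein is quantified in transfected human HepG2 liver cells after 24 h chemical exposure, using RT-PCR with capillary electrophoresis detection and DMSO as baseline.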

Assay [16] addresses Glucocorticoid receptor (Homo sapiens) (UniProt P04150). The assay is described as follows: ATG_GR_TRANS: Attagene TRANS-FACTORIAL HepG2 Assay for human Glucocorticoid Receptor (GR) (AID 2282978; active = hit-call score of the fitted dose curve at least 0.9, where 1 is the maximum;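 also: activators score as hits since higher reporter transcript over DMSO is fitted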). As to conditions: HepG2 Attagene TRANS GR reporter, mRNA transcription. The gist of the method: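 Reporter transcript levels, detected by fluorescence after RT-PCR and capillary electrophoresis, served as the endpoint. HepG2 cells bearing transfected GAL4-UAS reporters responsive to NR-GAL4 chimeras were incubated with compound 24 h; DMSO defined baseline.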

Assay [17] can be described thus: ATG_SREBP_CIS: Attagene CIS-FACTORIAL HepG2 Assay for human Sterol Regulatory Element Binding (SREBP) (AID 2282962). As to conditions: HepG2 Attagene cis-factorial SREBP reporter, mRNA; actives raise or lower the signal. The gist of the method:
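Endogenous factor activity is measured in HepG2 through multiplexed reporter units under cis-element control. Following a 24 h incubation, reporter transcripts are reverse-transcribed, PCR-amplified and sized by capillary electrophoresis; activity is fitted in both directions relative to DMSO.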

In assay [18] the target is Estrogen receptor (Homo sapiens) (UniProt P03372). Kind of assay: ATG_ERa_TRANS: Attagene TRANS-FACTORIAL HepG2 Assay for human Estrogen Receptor alpha (ERa) (AID 2282970; active = hit-call score of the fitted dose curve at least 0.9, where 1 is the maximum). As to conditions: HepG2 Attagene TRANS ERa GAL4 reporter, mRNA. The gist of the method: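 Liver-derived HepG2 cells expressing chimeric nuclear receptor-Gal4 proteins from transient transfection were exposed for 24 hours. Gain of reporter mRNA signal versus DMSO, read by capillary electrophoresis of FAM-labelled PCR products, was recorded.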

Assay [19] has as its target Nuclear receptor subfamily 1 group I member 3 (Homo sapiens) (UniProt Q14994). Kind of assay: ATG_CAR_TRANS: Attagene TRANS-FACTORIAL HepG2 Assay for human Constitutive Androstane Receptor (CAR) (AID 2282969; active = hit-call score of the fitted dose curve at least 0.9, where 1 is the maximum;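 also: activators raise reporter mRNA above DMSO so AC50 marks induction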). As to conditions: HepG2 Attagene TRANS-FACTORIAL CAR reporter. In outline:
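Signal is reporter mRNA induction relative to DMSO, measured 24 h after dosing by RT-PCR with fluorescent primer extension and capillary electrophoresis. Human HepG2 liver cells carried transiently transfected chimeric NR-Gal4/GAL4-UAS reporter constructs.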

Assay [20] deals with Steroid hormone receptor ERR1 (Homo sapiens) (UniProt P11474). The assay is described as follows: ATG_ERRa_TRANS: Attagene TRANS-FACTORIAL HepG2 Assay for human Estrogen-Related Receptor alpha (ERRa) (AID 2282971; active = hit-call score of the fitted dose curve at least 0.9, where 1 is the maximum). As to conditions: HepG2 Attagene TRANS reporter, ERRa transactivation. In outline:
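Reporter transcript induction was quantified by RT-PCR and capillary electrophoresis of FAM-labelled, HpaI-cut products after 24 h treatment of HepG2 cells carrying transiently transfected GAL4-UAS reporter units and an exogenous ERRa-Gal4 fusion; activity scored as increase over DMSO.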

Each structure is given as a SMILES string. Inconclusive results are not listed. The source made the active and inactive calls. The calls were made as follows, unless noted: active = hit-call score of the fitted dose curve at least 0.9, where 1 is the maximum; inactive = score below 0.9.

Sequence of Steroid hormone receptor ERR1 (Homo sapiens) (P11474 whole entry, looked up, the tested form may be a part): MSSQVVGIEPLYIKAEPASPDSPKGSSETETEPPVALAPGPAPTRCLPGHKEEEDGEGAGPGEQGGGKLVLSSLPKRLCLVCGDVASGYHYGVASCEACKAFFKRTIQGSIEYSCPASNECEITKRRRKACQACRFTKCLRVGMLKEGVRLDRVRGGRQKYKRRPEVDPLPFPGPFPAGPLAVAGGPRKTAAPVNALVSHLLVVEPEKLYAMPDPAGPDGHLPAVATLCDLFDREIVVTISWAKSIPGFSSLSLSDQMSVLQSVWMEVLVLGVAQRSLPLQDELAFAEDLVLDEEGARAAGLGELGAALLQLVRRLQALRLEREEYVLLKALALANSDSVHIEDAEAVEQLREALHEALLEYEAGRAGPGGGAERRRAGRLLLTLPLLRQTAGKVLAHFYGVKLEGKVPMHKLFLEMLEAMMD
Sequence of Glucocorticoid receptor (Homo sapiens) (P04150 whole entry, looked up, the tested form may be a part): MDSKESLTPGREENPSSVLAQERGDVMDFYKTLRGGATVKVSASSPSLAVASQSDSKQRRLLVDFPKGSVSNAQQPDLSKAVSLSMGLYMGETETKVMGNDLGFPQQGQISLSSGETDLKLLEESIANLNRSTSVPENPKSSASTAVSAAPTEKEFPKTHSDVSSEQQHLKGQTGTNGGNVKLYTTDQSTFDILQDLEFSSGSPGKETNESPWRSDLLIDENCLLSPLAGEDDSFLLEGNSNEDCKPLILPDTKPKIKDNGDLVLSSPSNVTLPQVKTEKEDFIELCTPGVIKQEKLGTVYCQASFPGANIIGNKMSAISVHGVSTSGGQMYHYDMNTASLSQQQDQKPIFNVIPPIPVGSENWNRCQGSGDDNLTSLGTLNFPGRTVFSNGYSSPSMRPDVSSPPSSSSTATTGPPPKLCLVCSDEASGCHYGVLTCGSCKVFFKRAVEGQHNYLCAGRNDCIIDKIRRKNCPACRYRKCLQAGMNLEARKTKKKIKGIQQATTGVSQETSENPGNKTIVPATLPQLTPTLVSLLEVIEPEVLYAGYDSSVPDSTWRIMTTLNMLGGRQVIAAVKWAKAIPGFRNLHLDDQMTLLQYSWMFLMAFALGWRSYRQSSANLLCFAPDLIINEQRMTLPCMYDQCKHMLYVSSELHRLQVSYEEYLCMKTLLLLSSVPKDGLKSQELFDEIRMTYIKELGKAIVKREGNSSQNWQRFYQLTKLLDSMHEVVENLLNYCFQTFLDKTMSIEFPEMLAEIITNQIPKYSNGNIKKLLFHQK
Sequence of X-box-binding protein 1 (Homo sapiens) (P17861 whole entry, looked up): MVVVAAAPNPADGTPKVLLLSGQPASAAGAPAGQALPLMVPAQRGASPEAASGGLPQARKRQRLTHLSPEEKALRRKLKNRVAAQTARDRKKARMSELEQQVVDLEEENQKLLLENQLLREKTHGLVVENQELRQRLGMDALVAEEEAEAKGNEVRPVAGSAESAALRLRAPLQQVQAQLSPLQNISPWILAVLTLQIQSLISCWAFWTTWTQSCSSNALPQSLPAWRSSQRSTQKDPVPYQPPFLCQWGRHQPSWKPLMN
Sequence of Signal transducer and activator of transcription 3 (Homo sapiens) (P40763 whole entry, looked up): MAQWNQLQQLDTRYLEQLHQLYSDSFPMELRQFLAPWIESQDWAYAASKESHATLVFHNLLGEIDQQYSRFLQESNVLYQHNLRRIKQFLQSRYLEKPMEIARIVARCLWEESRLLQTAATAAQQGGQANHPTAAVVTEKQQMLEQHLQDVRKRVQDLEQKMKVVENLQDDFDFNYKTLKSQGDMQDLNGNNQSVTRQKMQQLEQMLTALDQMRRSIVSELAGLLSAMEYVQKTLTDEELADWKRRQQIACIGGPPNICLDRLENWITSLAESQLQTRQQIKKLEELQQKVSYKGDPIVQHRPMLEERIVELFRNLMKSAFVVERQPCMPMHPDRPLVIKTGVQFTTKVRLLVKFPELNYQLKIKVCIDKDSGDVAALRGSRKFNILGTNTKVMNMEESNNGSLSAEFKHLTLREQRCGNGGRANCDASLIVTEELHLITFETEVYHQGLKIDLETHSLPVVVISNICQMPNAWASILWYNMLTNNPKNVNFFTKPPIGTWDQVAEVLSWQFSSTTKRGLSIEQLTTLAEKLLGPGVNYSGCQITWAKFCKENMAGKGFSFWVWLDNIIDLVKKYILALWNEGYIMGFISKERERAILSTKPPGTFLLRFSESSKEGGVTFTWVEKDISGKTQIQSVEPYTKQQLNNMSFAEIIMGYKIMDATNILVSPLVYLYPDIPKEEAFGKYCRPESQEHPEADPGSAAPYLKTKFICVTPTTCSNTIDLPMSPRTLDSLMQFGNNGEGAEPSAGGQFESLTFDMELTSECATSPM
Sequence of Estrogen-related receptor gamma (Homo sapiens) (P62508 whole entry, looked up, the tested form may be a part): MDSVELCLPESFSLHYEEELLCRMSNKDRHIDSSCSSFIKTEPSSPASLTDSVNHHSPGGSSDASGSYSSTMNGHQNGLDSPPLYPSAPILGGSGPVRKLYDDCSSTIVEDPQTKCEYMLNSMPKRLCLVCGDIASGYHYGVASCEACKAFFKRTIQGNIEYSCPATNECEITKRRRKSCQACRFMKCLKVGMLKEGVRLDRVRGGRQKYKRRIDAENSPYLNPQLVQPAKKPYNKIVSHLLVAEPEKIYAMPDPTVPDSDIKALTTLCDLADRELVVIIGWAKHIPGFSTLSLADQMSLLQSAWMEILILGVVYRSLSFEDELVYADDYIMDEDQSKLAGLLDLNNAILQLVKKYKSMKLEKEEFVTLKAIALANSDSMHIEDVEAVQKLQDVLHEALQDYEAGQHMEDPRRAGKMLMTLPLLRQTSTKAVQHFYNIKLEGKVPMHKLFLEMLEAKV
Sequence of Estrogen receptor (Homo sapiens) (P03372 whole entry, looked up, the tested form may be a part): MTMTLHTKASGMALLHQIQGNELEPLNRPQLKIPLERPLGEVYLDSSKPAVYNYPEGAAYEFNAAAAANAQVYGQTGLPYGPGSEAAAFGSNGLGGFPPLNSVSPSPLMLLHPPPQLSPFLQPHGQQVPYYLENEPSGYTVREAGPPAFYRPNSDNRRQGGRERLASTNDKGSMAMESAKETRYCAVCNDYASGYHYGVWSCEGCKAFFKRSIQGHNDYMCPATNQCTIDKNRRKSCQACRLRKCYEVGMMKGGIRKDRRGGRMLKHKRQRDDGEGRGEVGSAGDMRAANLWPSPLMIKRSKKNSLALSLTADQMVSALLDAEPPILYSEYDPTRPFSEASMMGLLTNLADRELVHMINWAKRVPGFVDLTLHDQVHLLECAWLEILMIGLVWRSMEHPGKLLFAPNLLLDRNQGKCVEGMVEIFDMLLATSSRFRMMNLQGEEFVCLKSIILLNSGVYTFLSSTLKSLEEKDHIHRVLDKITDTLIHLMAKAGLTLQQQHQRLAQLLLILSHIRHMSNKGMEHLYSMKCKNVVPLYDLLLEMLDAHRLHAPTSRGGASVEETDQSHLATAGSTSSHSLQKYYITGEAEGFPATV
Sequence of Transcription factor Sp1 (Homo sapiens) (P08047 whole entry, looked up): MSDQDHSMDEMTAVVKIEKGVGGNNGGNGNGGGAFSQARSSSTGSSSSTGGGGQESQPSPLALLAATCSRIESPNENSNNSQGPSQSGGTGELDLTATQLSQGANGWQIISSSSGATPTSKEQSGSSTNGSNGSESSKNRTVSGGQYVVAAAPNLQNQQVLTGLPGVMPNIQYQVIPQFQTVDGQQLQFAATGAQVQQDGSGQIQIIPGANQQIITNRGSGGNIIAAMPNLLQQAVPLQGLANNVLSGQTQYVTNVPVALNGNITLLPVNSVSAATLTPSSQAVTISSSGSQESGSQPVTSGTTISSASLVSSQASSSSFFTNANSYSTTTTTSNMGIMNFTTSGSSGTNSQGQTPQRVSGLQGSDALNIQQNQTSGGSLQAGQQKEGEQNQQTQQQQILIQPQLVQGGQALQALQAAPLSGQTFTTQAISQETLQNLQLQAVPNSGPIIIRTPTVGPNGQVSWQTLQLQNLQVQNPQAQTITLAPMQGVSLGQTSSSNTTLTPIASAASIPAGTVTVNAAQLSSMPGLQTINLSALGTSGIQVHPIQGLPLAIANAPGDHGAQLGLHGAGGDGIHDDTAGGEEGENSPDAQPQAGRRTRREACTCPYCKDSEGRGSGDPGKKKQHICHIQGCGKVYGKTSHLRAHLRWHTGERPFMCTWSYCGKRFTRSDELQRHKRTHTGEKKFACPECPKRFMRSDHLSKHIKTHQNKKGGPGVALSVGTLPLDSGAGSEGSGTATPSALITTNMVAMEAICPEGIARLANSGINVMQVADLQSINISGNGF
Sequence of Nuclear receptor subfamily 1 group I member 3 (Homo sapiens) (Q14994 whole entry, looked up, the tested form may be a part): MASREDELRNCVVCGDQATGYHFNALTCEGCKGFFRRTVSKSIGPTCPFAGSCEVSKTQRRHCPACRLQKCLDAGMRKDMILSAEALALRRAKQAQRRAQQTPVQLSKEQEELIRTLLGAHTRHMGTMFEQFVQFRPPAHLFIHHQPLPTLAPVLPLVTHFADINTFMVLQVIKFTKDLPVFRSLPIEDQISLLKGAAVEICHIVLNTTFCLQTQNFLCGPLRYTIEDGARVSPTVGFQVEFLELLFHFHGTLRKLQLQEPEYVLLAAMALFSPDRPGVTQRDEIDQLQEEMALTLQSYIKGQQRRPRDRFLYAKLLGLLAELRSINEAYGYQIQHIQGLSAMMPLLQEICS

On to `CCO[Si](C)(C)OCC`, for which the call in [1], in [2], in assay [3], in assay [4], in assay [5] and in [6] was inactive. Besides, the outcome in assay [7], in assay [8], in [9], in assay [10], in [11] and in [12] was inactive. The outcome in [13], in assay [14], in [15] and in assay [16] was inactive.

As for `Cc1ccccc1OCC(=O)O`, the molecule was called inactive in [1], in assay [2], in assay [3], in assay [4], in assay [5] and in [17]. For the same molecule, the molecule was classed as inactive in assay [7], in [8], in assay [9], in [10], in assay [11] and in assay [18]. For the same molecule, the outcome in assay [12], in [13] and in assay [16] was inactive.

`Cc1cccc2c1ccc1ccccc12`: the AC50 (in general, the midpoint of the concentration-response curve, whichever way the signal moves) in assay [1] is 27.4 µM (active); in assay [18] it was 11.2 µM (active). The molecule was called inactive in assay [2], in assay [3], in [4], in assay [17], in [6] and in assay [7]. Also, the molecule was classed as inactive in [8], in [9], in [10], in assay [11], in [19] and in [20]. Further, the molecule was called inactive in assay [12], in assay [13] and in assay [16].

With `c1cc2cccc3c4cccc5cccc(c(c1)c23)c54`, the result in assay [1], in assay [2], in assay [3], in [4], in [5] and in assay [17] was inactive. Also, the molecule was classed as inactive in [7], in assay [8], in [9], in [10], in [11] and in assay [19]. The outcome in [18], in assay [20], in [12], in [15] and in [16] was inactive.

Regarding `CCCCCCOC(=O)c1ccc(O)cc1`, the AC50 in [1] is 13 µM (active); in assay [2], 22.9 µM (active); in [3] it was 51.2 µM (active); in [5] it was 37.1 µM (active); in assay [10], 50.8 µM (active); in assay [11], 49.9 µM (active). In addition, the AC50 in assay [12] was 54.6 µM (active). The molecule was called inactive in [4], in assay [7], in [8], in assay [9], in assay [20] and in assay [13].

Regarding `CCCCCCc1ccc(N)cc1`, the molecule was classed as inactive in assay [1], in assay [2], in assay [3], in assay [4], in assay [17] and in [6]. In addition, the call in assay [7], in [9], in [10], in assay [11], in [19] and in assay [20] was inactive. In addition, the molecule was classed as inactive in [12] and in [16]. For the same molecule, the figures for the AC50 in assay [8] and in assay [18] were 5.73 µM (active) and 11.6 µM (active), respectively.

On to `CC(C)(O)C(=O)c1ccccc1`, for which the AC50 in assay [1] was 36.2 µM (active). The molecule was called inactive in [2], in assay [3], in assay [4], in assay [5], in assay [17] and in [7]. Moreover, the call in assay [8], in assay [9], in [10], in [11], in [19] and in [20] was inactive. The molecule was classed as inactive in [12], in [13], in assay [15] and in [16].
